# High-throughput results from PubChem.
# Shown are actives, neighbours in structure and some others; about 19% of the full set was active somewhere.
# IL-1B inflam inh: qHTS for Inhibitors of Inflammasome Signaling: IL-1-beta AlphaLISA Primary Screen; activity change, % at 57.5 µM; hit rate 4.7% among 360,000; THP-1 LPS/ATP IL-1B secretion, AlphaLISA, 16 h; stronger effect = lower value; in the data active means activity change below about -50%; inconclusive means mostly about -30% to -49%
#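 THP-1 cells pretreated 1 hr with compounds (up to 57.5 uM final), then stimulated with LPS (250 ng/mL final) plus ATP (1.25 mM final); secreted IL-1B measured by AlphaLISA after 16 hr, decreased signal indicating inhibition.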
# TDP1 cell noCPT: qHTS for Inhibitors of human tyrosyl-DNA phosphodiesterase 1 (TDP1): qHTS in cells in absence of CPT | hit rate 15% among 420,000 | DT40 Tdp1-/- hTDP1 cells, no CPT, ATP luminescence, 48 h | Potency, µM (series often up to 46.2 µM), without a hit: at the top dose activity change, negative = growth inhibition, most hits filed as inhibitors; further: potency means the concentration at half of the fitted maximal effect; nearly all actives have a fitted effect of over 55% in size
#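 A cellular qHTS used chicken DT40 cells lacking endogenous Tdp1 but carrying stably transfected human TDP1. Compounds were applied without camptothecin, and cell growth kinetics were judged by ATP-dependent luminescence after ≥48 hr.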
# DT40 TDP1 CPT: qHTS for Inhibitors of human tyrosyl-DNA phosphodiesterase 1 (TDP1): qHTS in cells in presence of CPT. chicken DT40 Tdp1-/-;hTDP1 cells + 20 nM CPT, ATP luminescence, 48 h. Potency, µM (series often up to 46.2 µM), without a hit: top-dose activity change, negative = growth inhibition, usual class: inhibitors. hit rate 12% among 420,000; further: potency means the concentration at half of the fitted maximal effect; nearly all actives have a fitted effect of over 55% in size
#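 Chicken DT40 Tdp1-/- cells complemented with human TDP1, 400 cells/well, exposed to compounds plus 20 nM camptothecin for at least 48 h at 37 C; viability read as ATP content by CellTiter-Glo luminescence.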
# ELG1 DNA repair: qHTS screen for small molecules that inhibit ELG1-dependent DNA repair in human embryonic kidney (HEK293T) cells expressing luciferase-tagged ELG1; hit rate 2.3% among 330,000; Potency, µM (top dose mostly 46.1 µM), for inactives: at the top dose activity change, negative = inhibition, usual class: inhibitors; HEK293T ELG1-luciferase reporter, luminescence, 16 h; DNA damage induced by 5-fluorouridine; further: potency means the concentration at half of the fitted maximal effect; nearly all actives have a fitted effect of over 55% in size
#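 Reporter activity after DNA damage by 5-fluorouridine is monitored. Compound-treated cells incubate 16 hr at 37 °C, then ONE-Glo is added for 30 min before luminescence reading.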
# TDP1 inh: qHTS Assay for Inhibitors of Tyrosyl-DNA Phosphodiesterase (TDP1) | Tyrosyl-DNA phosphodiesterase 1 (Homo sapiens), Q9NUW8 | recombinant TDP1, AlphaScreen DNA substrate cleavage | Potency, µM (series often up to 130 µM), for the others: at the top dose activity change, negative = inhibition, most hits filed as inhibitors | hit rate 0.28% among 350,000 | AID 485290, 2010; further: potency means the concentration at half of the fitted maximal effect; nearly all actives have a fitted effect of over 40% in size
# Target sequence (Q9NUW8 whole entry, looked up): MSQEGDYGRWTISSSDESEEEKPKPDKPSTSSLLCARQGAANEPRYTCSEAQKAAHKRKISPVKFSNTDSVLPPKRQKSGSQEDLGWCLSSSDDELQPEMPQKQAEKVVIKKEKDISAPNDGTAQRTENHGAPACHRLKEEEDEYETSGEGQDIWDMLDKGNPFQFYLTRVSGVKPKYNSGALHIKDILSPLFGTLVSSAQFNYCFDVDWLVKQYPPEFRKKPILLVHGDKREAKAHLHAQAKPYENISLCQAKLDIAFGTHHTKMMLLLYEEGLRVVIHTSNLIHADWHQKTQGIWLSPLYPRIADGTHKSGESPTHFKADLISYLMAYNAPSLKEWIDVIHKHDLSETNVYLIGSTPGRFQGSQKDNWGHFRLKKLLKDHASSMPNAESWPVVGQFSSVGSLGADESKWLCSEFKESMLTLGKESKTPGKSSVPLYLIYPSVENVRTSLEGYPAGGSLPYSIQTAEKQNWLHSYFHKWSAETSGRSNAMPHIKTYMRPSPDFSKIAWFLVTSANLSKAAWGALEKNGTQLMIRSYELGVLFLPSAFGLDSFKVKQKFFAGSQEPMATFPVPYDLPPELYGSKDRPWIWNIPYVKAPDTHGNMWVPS
#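 Enzyme-compound mixtures sat 15 min at room temperature, followed by a 5 min reaction with 15 nM final substrate and 10 min with AlphaScreen beads. Recombinant human Tdp1 was used at 1 nM final.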
# Giardia killer: Small Molecules that selectively kill Giardia lamblia: qHTS; Giardia lamblia trophozoite viability; activity change, % at 7.66 µM, hits read low; hit rate 0.15% among 340,000; in the data active means activity change below about -80%; inconclusive means between about -30% and that limit;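 further: parasites exposed to compound for two days anaerobically before the ATP read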
#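 Giardia lamblia trophozoites (100 cells/well) were incubated with compounds for 48 h at 37 deg C under anaerobic conditions. Viability was read as ATP content by one-step luminescence after 15-30 min at room temperature.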
# Numbers without * were called inactive; ? = inconclusive; nt = no result shown; [ ] = remark or other dose. Unless noted, the call rests on the fitted dose curve; in most records, active means well fitted curve in the direction sought with a large enough effect; inconclusive means small, poorly fitted or top-dose-only effect, or another doubt; inactive means no such curve, though single readings can be large; an effect the other way counts as inactive or inconclusive. On the % scale 0 is the no-effect control and ±100 the full control effect.
SMILES,IL-1B inflam inh,TDP1 cell noCPT,DT40 TDP1 CPT,ELG1 DNA repair,TDP1 inh,Giardia killer
CCN(CC)S(=O)(=O)c1ccc(S(=O)(=O)N2CCCC(C(=O)NC3CC3)C2)cc1 (stereo not given),18.8,5.8µM*,1.3µM*,-22.2%,nt,-20.5
CCOc1ccc(N2CC(c3nc4ccccc4n3CCCOc3ccc(OC)cc3)CC2=O)cc1 (stereo not given),nt,8.2µM*,?,nt,3.7%,nt
CCc1nc(SCc2ccc(C(=O)OC)o2)c2c(=O)n(C)c(=O)n(C)c2n1,22.1,9.2µM*,14.6µM*,?,-5.2%,-1.1
O/N=C(/c1ccc(F)cc1)C1CC1c1c(F)cccc1Cl (stereo not given),-5.9,?,8.3%,-0.6%,nt,-7.0
CCN(c1ccccc1)S(=O)(=O)c1ccc(OC)c(NC(=O)C2CCC2)c1,-4.5,?,?,-3.9%,-3.6%,20.7
CC1OC(c2ccccc2)OC2COC(c3ccccc3)OC12 (stereo not given),7.9,11.1%,16.2%,nt,nt,-13.7
O=C1COc2ccc(-c3csc(-c4ccc(F)cc4)n3)cc2N1,nt,-10.6%,?,nt,nt,nt
C[C@@]12C(=O)Nc3cc(Cl)ccc3C(=O)N1[C@H]1c3cc(Br)ccc3OC[C@@H]1[C@@H]2c1ccccc1,-22.7,23.1µM*,14.6µM*,?,0.3%,-14.1
CCn1c(=N)n(CC(O)COc2ccc(C)cc2)c2ccccc21 (stereo not given),nt,16.4µM*,11.6µM*,?,0.0%,4.1
COc1ccc(CCNc2ncnc3nc[nH]c23)cc1,nt,6.31µM*,2.82µM*,nt,0.8%,-18.0
CC(O)(c1cccc(F)c1)c1nc(-c2ccccc2)cs1 (stereo not given),24.7,18.4µM*,20.6µM*,nt,nt,nt
COc1cc(OC)c(/C=C/c2cc3c4ccccc4ccc3[n+](C)c2)c(OC)c1,nt,?,-117.3%,nt,nt,nt
CCC(C(=O)NCCCN1CCCCCC1)n1nc(C)c2sc3ccccc3c2c1=O (stereo not given),0.0,26.4%,-1.2%,10.6%,6.6%,18.1
C[C@H](NC(=O)c1nc[nH]c1C(=O)N[C@@H](Cc1ccccc1)C(=O)OCc1ccccc1)C(=O)OCc1ccccc1,10.4,23.1µM*,?,-4.5%,nt,2.0
CCOc1ccc(NC(=O)CN(c2ccc(C)cc2)S(=O)(=O)c2cccs2)cc1,nt,22.1%,4.6%,nt,-2.3%,nt
COc1ccc(C(CC(=O)c2ccccc2)S(=O)(=O)c2ccc(C)cc2)cc1 (stereo not given),-29.2,14.1µM*,?,?,3.9%,-3.5
COc1cc(NC(=O)Nc2cccc(-c3noc(C)n3)c2)cc(OC)c1OC,nt,23.1µM*,?,nt,6.6%,nt
CCOC(=O)C1CCCN(C(=S)Nc2ccc(S(=O)(=O)N3CCOCC3)cc2)C1 (stereo not given),-6.7,16.4µM*,?,?,0.5%,12.4
COc1cccc(CNC(=O)COc2ccc(C(=O)c3ccccc3)cc2)c1,-19.9,16.4µM*,?,-14.0%,nt,?
O=C(NCCc1ccc(Cl)cc1)C(=O)NCC(c1ccco1)S(=O)(=O)c1ccc(Cl)cc1 (stereo not given),nt,13µM*,16.4µM*,nt,5.2%,nt
COc1cccc(CNC(=O)COC(=O)CNC(=O)c2ccc(-c3ccccc3)cc2)c1,-6.3,-27.4%,-21.4%,16.3%,-1.7%[56.1 µM],-13.1
O=c1c(N2CCc3ccccc3C2)csc2ccc(F)cc12,nt,?,?,nt,3.0%,nt
Cc1ccc(-n2c(C)cc(/C=c3/sc4nc5ccccc5n4c3=O)c2C)cc1,-9.3,9.2µM*,16.4µM*,?,-7.0%,4.4
COc1ccc(CCNC(=O)c2cccnc2)cc1OC,35.9,-13.6%,-0.3%,4.7%,-1.0%,-0.1
CC(=O)Nc1cc(C(F)(F)F)ccc1N1CCOCC1,16.8,-9.0%,-16.5%,nt,1.0%,9.3
SMILES,IL-1B inflam inh,TDP1 cell noCPT,DT40 TDP1 CPT,ELG1 DNA repair,TDP1 inh,Giardia killer
CC(C)(O)C#Cc1ccc(N2C(c3ccsc3)=Cc3ccc(F)cc3C2c2c[nH]c3ccc(C#N)cc23)cc1 (stereo not given),-17.5,?,5.17µM*,nt,nt,nt
COc1ccc(C(=O)N2CCc3ccc(NC(=O)c4ccccn4)cc3C2)cc1F,-1.4,23.1µM*,20.6µM*,?,nt,-0.8
O=c1[nH]c(Cc2ccccc2Cl)nc2ccccc12,12.5,-13.8%,-4.7%,-3.0%,8.4%,-9.5
O=C(COc1ccccc1)Nc1ccc(OCc2cc(=O)n3ccsc3n2)cc1,nt,-12.2%,-10.2%,nt,6.4%,nt
CCOc1ccc(NC(=O)CSc2oc(-c3ccco3)nc2S(=O)(=O)c2ccccc2)cc1,nt,?,?,nt,5.9%,nt
Cn1c(SCCCC(=O)c2ccc(Br)cc2)nnc1-c1ccncc1,14.3,?,?,?,4.7%,17.3
CC(C)c1ccc(NC(=O)c2cc(S(=O)(=O)NC3CCCCC3)ccc2F)cc1,nt,18.4µM*,16.4µM*,nt,-2.6%,nt
Cc1nc(NC(=O)CSc2nnc(-c3ccc4c(c3)OCO4)o2)c(Cl)cc1Cl,23.5,?,-15.8%,?,7.7%,-18.9
COc1ccc2c(C)c(CC(=O)NCc3ccc(C)cc3)c(=O)oc2c1OC,nt,-22.9%,-0.1%,nt,2.5%,nt
Cn1ccnc1C(=O)c1cc(SCC(=O)NCc2ccccc2)nc2ccccc12,65.2,5.17µM*,6.51µM*,8.2µM*,2.6%,-22.1
Cc1ccc(-c2nnc(-c3cc(C)on3)o2)cc1,-15.8,-18.8%,?,?,3.9%,?
